Source: PMC5700166

Target: T1, GST-Nv-NF-kB (Ser allele) (Nematostella vectensis, UniProt A7UNT2 2-411)
T1 sequence: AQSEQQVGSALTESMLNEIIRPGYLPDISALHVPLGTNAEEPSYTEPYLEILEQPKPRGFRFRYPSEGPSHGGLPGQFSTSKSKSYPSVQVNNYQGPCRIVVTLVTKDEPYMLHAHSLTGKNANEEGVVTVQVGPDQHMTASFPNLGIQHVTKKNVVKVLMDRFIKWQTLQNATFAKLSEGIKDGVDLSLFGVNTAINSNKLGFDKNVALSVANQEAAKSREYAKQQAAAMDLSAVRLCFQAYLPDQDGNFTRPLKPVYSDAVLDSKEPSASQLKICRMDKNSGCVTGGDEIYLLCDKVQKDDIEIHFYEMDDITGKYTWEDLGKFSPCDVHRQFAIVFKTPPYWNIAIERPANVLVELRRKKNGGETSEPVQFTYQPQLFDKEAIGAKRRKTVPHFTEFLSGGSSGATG
Assay: protein-binding microarray (PBM); PBM: ~300 nM protein, 6 mM HEPES pH 7.8, 80 mM KCl, 0.5 mM EDTA, 0.5 mM EGTA, 6% glycerol, 35 ng/ul poly-dIdC, 1% milk, 1 h, room temperature; Ap Aiptasia and Nv Nematostella (sea anemones) / Co Capsaspora / Aq Amphimedon (sponge) / Dm Drosophila / Hu human; RHD is the Rel homology domain; high values mean tight binding
Conditions: dsDNA, one strand shown

Row | Sequence | binding signal [z-score]
1 | CCGATTAACATCAGGGGGAGTACTGATGTTAATCGGGTCTTGATTCGCTTGACGCTGCTG | 5.81
2 | CCGATTAACATCATCAGGGGGGATGATGTTAATCGGGTCTTGATTCGCTTGACGCTGCTG | 3.78
3 | CCGATTAACATCAGGGGCTTCCATGATGTTAATCGGGTCTTGATTCGCTTGACGCTGCTG | 3.55
4 | CCGATTAACATCAAGGGGGGGGGTGATGTTAATCGGGTCTTGATTCGCTTGACGCTGCTG | 4.84
5 | CCGATTAACATCAGGGAGTTTACTGATGTTAATCGGGTCTTGATTCGCTTGACGCTGCTG | 3.63
6 | CCGATTAACATCACAGCAGTACCTGATGTTAATCGGGTCTTGATTCGCTTGACGCTGCTG | 3.01
7 | CCGATTAACATCAAATAAGCCCCTGATGTTAATCGGGTCTTGATTCGCTTGACGCTGCTG | 4
8 | CCGATTAACATCAACTCCCCCCCTGATGTTAATCGGGTCTTGATTCGCTTGACGCTGCTG | 4.48
9 | CCGATTAACATCAAAATTCCCGTTGATGTTAATCGGGTCTTGATTCGCTTGACGCTGCTG | 6.44
10 | CCGATTAACATCAAAATGCCCCCTGATGTTAATCGGGTCTTGATTCGCTTGACGCTGCTG | 4.81
11 | CCGATTAACATCAGGAAAGCCCCTGATGTTAATCGGGTCTTGATTCGCTTGACGCTGCTG | 6.08
12 | CCGATTAACATCAAGGGGGGGGATGATGTTAATCGGGTCTTGATTCGCTTGACGCTGCTG | 5.62
13 | CCGATTAACATCACCCCGCCCCCTGATGTTAATCGGGTCTTGATTCGCTTGACGCTGCTG | 3.65
14 | CCGATTAACATCAAACCTTCCCCTGATGTTAATCGGGTCTTGATTCGCTTGACGCTGCTG | 5.79
